The text below walks through data of publication PMC5540273 (PLoS ONE, 2017).

Among the test systems are MTOR; MUSK; MYLK2; MYLK4; MYLK; MYO3A; MYO3B; NDR2; NEK10; NEK11; NEK1; NEK2; NEK3; NEK4; NEK5; NEK6; NEK7; NEK9.
Holding throughout (details): concentration: 1 μM,replicates: in singlicate; n = 1
In the next assay the test system is T1, NDR1.
T1 construct: gene STK38

A further assay has as its system T2, NIK.
T2 construct: gene MAP3K14
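Note: KINOMEscan kinase panel screen.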

As for `CCN(CC)CCOc1ccc(Nc2ncc3cc(-c4c(Cl)cccc4Cl)c(=O)n(C)c3n2)cc1` [SB-601273], the “%Inh” value with MTOR is 43%; in the assay with MUSK, 51%; in the assay with MYLK2 it was 98.4%; in the assay with MYLK4, 26%; in the assay on MYLK, 29%; with MYO3A it was 61%. Moreover, the “%Inh” value amounted to 38% in the assay with MYO3B; 32% in the assay on NDR1; 71% in the assay on NDR2; 12% in the assay with NEK10; 98.5% in the assay with NEK11; 34% in the assay on NEK1. For the same compound, the “%Inh” value is 99.5% with NEK2; 26% in the assay on NEK3; 0% in the assay with NEK4; 35% in the assay with NEK5; 44% in the assay with NEK6; 0% in the assay on NEK7. In addition, the results for the “%Inh” value in the assay with NEK9 and in the assay on NIK were 20% and 31%, respectively.

As for `O=C(NCCCN1CCOC1=O)c1cnc(NCc2cc(Cl)ccc2Cl)nc1NC1CCCC1`, the “%Inh” value in the assay on MTOR worked out at 19%; with MUSK, 11%; in the assay on MYLK2, 0%; with MYLK4, 6%; with MYLK it was 14%; in the assay on MYO3A, 0%. The “%Inh” value is 16% in the assay with MYO3B; 31% in the assay with NDR1; 0% in the assay with NDR2; 13% in the assay with NEK10; 0% in the assay on NEK11; 0% in the assay with NEK1. Besides, the “%Inh” value with NEK2 is recorded as 7%; in the assay with NEK3 it was 31%; in the assay with NEK4, 0%; with NEK5, 0%; in the assay with NEK6, 7%; in the assay with NEK7, 22%. Further, the “%Inh” value is recorded as 0% in the assay with NEK9 and 16% in the assay on NIK.

Regarding `Nc1nc(Nc2ccccc2)cc(-c2ccc3c(N)n[nH]c3c2)n1` [GSK2225749], the “%Inh” value is given as 13% with MTOR; 4% with MUSK; 51% in the assay on MYLK2; 16% with MYLK4; 0% in the assay on MYLK; 0% with MYO3A. Further, the “%Inh” value in the assay with MYO3B came to 0%; in the assay with NDR1, 0%; with NDR2, 0%; in the assay on NEK10, 0%; with NEK11, 11%; in the assay on NEK1 it was 0%. The “%Inh” value in the assay with NEK2 is 14%; with NEK3, 0%; with NEK4, 5%; in the assay on NEK5 it was 0%; with NEK6, 0%; in the assay with NEK7, 0%. Also, the “%Inh” value came out at 11% in the assay with NEK9 and 20% with NIK.

In the case of `Cl.Cl.NC[C@H](Cc1ccc(C(F)(F)F)cc1)NC(=O)c1cc(Br)c(-c2ccnc3[nH]ccc23)s1` [GSK1487252], the “%Inh” value was determined as 11% in the assay on MTOR; 0% with MUSK; 25% in the assay with MYLK2; 45% in the assay with MYLK4; 55% in the assay with MYLK; 2% in the assay with MYO3A. Moreover, the “%Inh” value in the assay with MYO3B was 9%; with NDR1, 93.3%; with NDR2 it was 41%; in the assay with NEK10, 16%; with NEK11, 0%; in the assay on NEK1 it was 15%. Moreover, the “%Inh” value with NEK2 is 0%; in the assay with NEK3, 23%; in the assay with NEK4, 4%; in the assay on NEK5, 4%; in the assay with NEK6, 0%; in the assay with NEK7, 0%. The “%Inh” value in the assay with NEK9 turned out to be 3%; with NIK, 0%.

Consider `Cl.Cl.NC[C@H](CC1CCCCC1)NC(=O)c1cc(Br)c(-c2ccnc3[nH]ccc23)s1` [GSK1581427], for which the “%Inh” value in the assay with MTOR was determined as 6%; in the assay with MUSK, 3%; with MYLK2, 19%; with MYLK4, 99.7%; with MYLK, 40%; in the assay with MYO3A, 0%. The “%Inh” value is on record as 0% in the assay on MYO3B; 95.1% in the assay with NDR1; 82% with NDR2; 0% in the assay with NEK10; 0% in the assay with NEK11; 37% with NEK1. The “%Inh” value is recorded as 0% in the assay with NEK2; 17% with NEK3; 23% in the assay with NEK4; 0% in the assay on NEK5; 0% with NEK6; 0% with NEK7. In addition, the “%Inh” value in the assay on NEK9 is 1%; in the assay with NIK, 38%.

With `Cc1occc1-c1nc(N)c(OC[C@@H](N)Cc2c[nH]c3ccccc23)cc1-c1cc2c(C)n[nH]c2cn1` [GSK1660450], the “%Inh” value amounted to 15% in the assay on MTOR; 9% with MUSK; 29% in the assay with MYLK2; 9% in the assay with MYLK4; 37% in the assay with MYLK; 69% in the assay on MYO3A. In addition, the “%Inh” value in the assay with MYO3B was determined as 28%; in the assay on NDR1, 11%; with NDR2, 0%; in the assay on NEK10, 6%; in the assay on NEK11, 0%; with NEK1, 46%. Also, the “%Inh” value is on record as 6% in the assay on NEK2; 0% in the assay on NEK3; 0% with NEK4; 29% in the assay on NEK5; 0% in the assay on NEK6; 100% in the assay with NEK7. Besides, the “%Inh” value was found to be 67% with NEK9 and 78% with NIK.

Consider `CCN(CC)CCCCNc1ncc2cc(-c3c(Cl)cccc3Cl)c(NC(=O)NC(C)(C)C)nc2n1`, for which the “%Inh” value with MTOR turned out to be 39%; with MUSK, 10%; with MYLK2 it was 12%; in the assay with MYLK4 it was 43%; in the assay with MYLK, 4%; in the assay on MYO3A, 4%. Moreover, the “%Inh” value in the assay on MYO3B came to 23%; in the assay on NDR1, 11%; in the assay on NDR2 it was 0%; in the assay on NEK10, 29%; in the assay on NEK11, 0%; with NEK1, 43%. The “%Inh” value came to 11% with NEK2; 29% in the assay with NEK3; 0% with NEK4; 0% in the assay with NEK5; 38% with NEK6; 0% with NEK7. The “%Inh” value in the assay with NEK9 and with NIK was 0% each time.

Turning to `Cc1ccc(-n2nc(C(C)(C)C)cc2NC(=O)Nc2ccc(OCCN3CCOCC3)c3ccccc23)cc1` [GW839464], the “%Inh” value in the assay with MTOR stood at 19%; with MUSK it was 0%; with MYLK2 it was 0%; in the assay with MYLK4 it was 0%; with MYLK, 3%; in the assay on MYO3A, 0%. For the same compound, the “%Inh” value in the assay on MYO3B was 15%; in the assay with NDR1, 5%; with NDR2, 2%; in the assay on NEK10, 0%; with NEK11, 0%; in the assay on NEK1, 2%. The “%Inh” value in the assay with NEK2 was found to be 0%; with NEK3, 9%; in the assay on NEK4, 0%; with NEK5 it was 21%; in the assay on NEK6, 0%; in the assay with NEK7, 0%. For the same compound, the “%Inh” value in the assay on NEK9 and in the assay with NIK was 0% each time.

With `CCn1c(-c2nonc2N)nc2c(C#CC(C)(C)O)nc(OCCN)cc21.Cl.Cl` [GSK902056], the “%Inh” value came to 13% in the assay on MTOR; 20% with MUSK; 33% in the assay with MYLK2; 6% in the assay with MYLK4; 4% with MYLK; 0% in the assay on MYO3A. Besides, the “%Inh” value is on record as 0% in the assay with MYO3B; 31% in the assay on NDR1; 16% in the assay on NDR2; 6% with NEK10; 3% with NEK11; 0% with NEK1. Also, the “%Inh” value is 13% with NEK2; 4% in the assay on NEK3; 20% with NEK4; 0% in the assay with NEK5; 0% in the assay with NEK6; 0% with NEK7. For the same compound, the results for the “%Inh” value with NEK9 and with NIK were 0% and 63%, respectively.

On to `C[C@@H](Oc1cc(-c2cnn(C3CCNCC3)c2)cnc1N)c1c(Cl)ccc(F)c1Cl`, for which the “%Inh” value in the assay on MTOR is given as 2%; in the assay on MUSK, 75%; in the assay on MYLK2 it was 20%; in the assay with MYLK4 it was 30%; in the assay on MYLK, 21%; in the assay on MYO3A it was 0%. For the same compound, the “%Inh” value was 0% in the assay on MYO3B; 19% with NDR1; 6% in the assay on NDR2; 60% in the assay with NEK10; 0% in the assay with NEK11; 0% in the assay with NEK1. The “%Inh” value with NEK2 is 0%; with NEK3 it was 24%; in the assay with NEK4, 20%; in the assay on NEK5, 0%; in the assay with NEK6, 14%; in the assay with NEK7, 35%. For the same compound, the “%Inh” value in the assay with NEK9 was 26%; in the assay with NIK it was 0%.

With `NC(=O)c1cc(-c2ccccc2)cc2c(C3CCNCC3)c[nH]c12` [GSK301362], the “%Inh” value with MTOR is recorded as 3%; in the assay on MUSK, 21%; in the assay with MYLK2 it was 40%; with MYLK4 it was 99%; with MYLK it was 15%; with MYO3A, 0%. For the same compound, the “%Inh” value with MYO3B came out at 0%; in the assay with NDR1, 0%; in the assay on NDR2, 0%; in the assay with NEK10, 24%; in the assay with NEK11, 0%; in the assay with NEK1 it was 0%. For the same compound, the “%Inh” value is given as 10% in the assay on NEK2; 7% in the assay on NEK3; 4% in the assay with NEK4; 12% in the assay with NEK5; 0% in the assay on NEK6; 3% with NEK7. The entries for the “%Inh” value with NEK9 and with NIK were 21% and 0%, respectively.

With `Cl.Cl.Nc1nc(-c2ccc3c(N)n[nH]c3c2)cc(N2CCCC(NC(=O)c3ccccc3)C2)n1` (centres unmarked) [GSK2286775], the “%Inh” value is given as 39% in the assay with MTOR; 0% in the assay on MUSK; 0% in the assay with MYLK2; 27% with MYLK4; 11% with MYLK; 22% with MYO3A. In addition, the “%Inh” value with MYO3B is recorded as 0%; in the assay on NDR1 it was 20%; in the assay on NDR2, 0%; in the assay with NEK10, 16%; in the assay with NEK11 it was 0%; in the assay with NEK1, 7%. The “%Inh” value in the assay with NEK2 turned out to be 0%; in the assay with NEK3 it was 23%; in the assay on NEK4, 7%; in the assay with NEK5, 11%; with NEK6, 0%; in the assay on NEK7, 0%. Moreover, the “%Inh” value in the assay on NEK9 is 6%; in the assay with NIK, 0%.

For the compound `Cc1cc(C(=O)Nc2ccc(Oc3ccc4nc(NC(=O)C5CC5)cn4n3)cc2)nn1-c1ccccc1`, the “%Inh” value is recorded as 9% with MTOR; 59% with MUSK; 0% in the assay on MYLK2; 5% with MYLK4; 9% with MYLK; 0% in the assay with MYO3A. For the same compound, the “%Inh” value in the assay on MYO3B is 21%; with NDR1, 8%; in the assay with NDR2, 3%; in the assay with NEK10, 0%; in the assay on NEK11, 0%; in the assay with NEK1 it was 1%. Moreover, the “%Inh” value is 10% with NEK2; 0% in the assay on NEK3; 0% with NEK4; 0% in the assay with NEK5; 10% in the assay on NEK6; 0% in the assay on NEK7. The “%Inh” value with NEK9 and with NIK was 0% each time.
